# Results taken from PubChem BioAssay.
# Values without a mark were called inactive. The rule behind the calls is not given here.
# Biological target: Pantothenate synthetase (Mycobacterium tuberculosis (strain ATCC 25618 / H37Rv)) (UniProt P9WIL5)
# Assay: Coupled enzyme confirmation of inhibitors against recombinant Mtb PanC (AID 375);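 note: 0% = full reaction with vehicle and 100% = no enzyme background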
# Conditions: coupled enzyme assay; at 10 µM, stronger effect = higher value
# Sequence of Pantothenate synthetase (Mycobacterium tuberculosis (strain ATCC 25618 / H37Rv)) (P9WIL5 whole entry, looked up): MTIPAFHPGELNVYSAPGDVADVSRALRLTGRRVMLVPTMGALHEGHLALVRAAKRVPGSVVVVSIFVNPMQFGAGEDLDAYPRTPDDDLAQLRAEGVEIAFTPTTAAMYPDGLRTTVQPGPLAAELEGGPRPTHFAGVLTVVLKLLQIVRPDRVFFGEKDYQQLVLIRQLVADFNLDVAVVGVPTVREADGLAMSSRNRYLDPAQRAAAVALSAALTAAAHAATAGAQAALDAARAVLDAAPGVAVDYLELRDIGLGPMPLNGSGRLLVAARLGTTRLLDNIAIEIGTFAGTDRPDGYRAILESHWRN
row,SMILES,inhibition [%]
1,CC(=O)N1CCN(S(=O)(=O)c2ccc(S(=O)(=O)NC3CC3)cc2)CC1,3
2,CCOC(=O)c1cc2c(=O)n3ccccc3nc2n(CCCOC)c1=NC(=O)C(C)(C)C,4
3,CCC(=O)NC1(C(F)(F)F)C(=O)NC(C)=C1C#N (stereo not given),6
4,CCOC(=O)C1C(=O)OC(C)(C)C1C(C)C(=O)c1ccc(OC)cc1 (stereo not given),0
5,N#CCCN1CCN(S(=O)(=O)c2ccc(S(=O)(=O)NC3CCCCC3)cc2)CC1,0
6,COc1ccc(C(=O)N2CCCc3ccccc32)cc1,0
7,COc1ccc(CCNS(=O)(=O)c2ccc3c(c2)OCCO3)cc1,0
8,CCOc1ccc2[nH]c(=O)c(CN(Cc3nnnn3CCc3ccccc3)CC3CCCO3)cc2c1 (stereo not given),0
9,O=C(NCc1ccccn1)c1ccc2nc(-c3ccco3)c(-c3ccco3)nc2c1,1
10,CC(=O)C1=C(C)NC(=O)NC1c1cccc(O)c1 (stereo not given),8
11,Cn1c(=O)c2c(nc(SCC(=O)N3CCCc4ccccc43)n2C)n(C)c1=O,1
12,CC(C)(C)n1nnnc1C(c1cccc(C#N)c1)N1CCC(Cc2ccccc2)CC1 (stereo not given),2
13,CCc1nnc(SCC(=O)NC2CCCCC2)nc1CC,1
14,N#C/C(C(=O)N1CCOCC1)=C1/SC=C(c2ccccc2)N1c1ccccc1,7
15,CCN(Cc1ccccc1)C(c1ccncc1)c1nnnn1C(C)(C)C (stereo not given),0
16,C=CCn1c(CC#N)nnc1N1CCOCC1,0
17,C=CCSc1nc(N)c2c(C)c(C)sc2n1,0
18,Cc1nc(SCC#N)c2c(C)c(C)sc2n1,0
19,COc1cccc(N2CCN(CC(=O)Nc3nnc(-c4ccccc4)s3)CC2)c1,3
20,CC(=O)NCCn1c(SCC(=O)NCC2CCCO2)nc2ccccc2c1=O (stereo not given),0

row,SMILES,inhibition [%]
1,O=C(CCCn1ncn2c(cc3occc32)c1=O)N1CCc2ccccc2C1,6
2,CCOC(=O)c1c(NCc2ccc3c(c2)OCO3)c2ccccc2[nH]c1=O,0
3,N#Cc1c2n(c(=S)n(-c3ccccn3)c1=O)CCCCC2,2
4,CN(C)C(=O)c1ccc(COc2ccccc2Br)o1,0
5,Cc1nc2ccc(C(=O)O)cc2c2c1CC(C)S2 (stereo not given),0
6,O=S(c1ccsc1)c1ccsc1,0
7,Cc1n[nH]c(C)c1N1C(=O)c2cccc3cc(Br)cc(c23)C1=O,6
8,O=C(NCc1ccccc1)C1CCN(S(=O)(=O)N2CCCCCC2)CC1,2
9,Cc1ccc(C2C(C#N)=C(N)Oc3cc4c(cc32)OCO4)cc1 (stereo not given),8
10,CCn1cc(C(=O)O)c(=O)c2cc(F)c(N3CCNCC3)cc21,0
11,Cc1ccc(OCC(O)Cn2c(=N)n(CCN3CCCCC3)c3ccccc32)cc1 (stereo not given),0
12,O=C(c1ccc2nc(N3CCOCC3)sc2c1)N1CCCC1,13
13,COc1ccccc1CN(Cc1nc2ccccc2c(=O)[nH]1)C(=O)Nc1ccccc1,0
14,CC(=O)NCC(=O)N(Cc1ccco1)C1(C(=O)NC2CCCCC2)CCCCC1,0
15,CC(=O)OCC1=C(C(=O)O)N2C(=O)[C@@H](NC(=O)Cc3cccs3)[C@H]2SC1,0
16,O=C(COc1ccc2c(c1)OCO2)NC12CC3CC(CC(C3)C1)C2,4
17,COc1cccc(C2C(C(N)=O)=C(C)Nc3nc(CCCO)nn32)c1OC (stereo not given),3
18,COc1cccc(N2CCN(CC(=O)c3c[nH]c4ccc(OC)cc34)CC2C)c1 (stereo not given),2
19,C=CCSc1nc2c(c(=O)[nH]c(=O)n2C)n1CC,2
20,CC1Cc2ccccc2N1C(=O)COC(=O)Cn1nnc(-c2ccccc2)n1 (stereo not given),13
